Experimental data reported in PubChem BioAssay AID1159580 (chemical genetic matrix, 2015).
Values joined by “and” are separate entries in the source; they are usually repeats but may differ in a detail not shown here. Identical values can stand only once. Hit rate of the full screen: of about 5,500 compounds, about 2,000 (36%) were called active. Another 18% or so got no clear call; they are omitted. Cut-off read from the data, not from the text of the source: active = normalized growth mostly below about 0.91 (no sharp cut-off); inconclusive = no clear call, values can overlap the other calls; inactive = mostly above about 0.92. Some of the results follow.

Test: chemical genetic growth profiling, strain panel (AID 1159580);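 note: tested at 20 µM; growth read once vehicle control cultures reached saturation at 30 °C; 1 = growth at the plate median or of vehicle wells; lower values mean less growth of the strain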
Details: growth OD
[1] = S. cerevisiae deletion strains, locus YDR150W, strain NUM1, stronger effect = lower value
[2] = S. cerevisiae deletion strains, locus YMR307W, strain GAS1, stronger effect = lower value
[3] = S. cerevisiae deletion strains, locus YNL322C, strain KRE1, stronger effect = lower value

Measured: normalized growth

CCCn1c(C)c(C(=O)c2ccc3ccccc3c2)c2ccccc21
inactive: S. cerevisiae deletion strains, locus YAL040C, strain CLN3, stronger effect = lower value 0.99 | S. cerevisiae deletion strains, locus YCL061C, strain MRC1 (second series), stronger effect = lower value 0.99 | [1] 1.01 | S. cerevisiae deletion strains, locus YDR363W, strain ESC2, stronger effect = lower value 0.96 | S. cerevisiae deletion strains, locus YER002W, strain NOP16, stronger effect = lower value 0.999 | [2] 1.01 | S. cerevisiae deletion strains, locus YNL175C, strain NOP13, stronger effect = lower value 0.974 | S. cerevisiae deletion strains, locus YNL197C, strain WHI3, stronger effect = lower value 0.977 | S. cerevisiae deletion strains, locus YNL224C, strain SQS1, stronger effect = lower value 1 | [3] 0.991 | S. cerevisiae deletion strains, locus YOR083W, strain WHI5 (second series), stronger effect = lower value 0.995

c1ccc2c(c1)cc1ccc3cccc4ccc2c1c34
inactive: S. cerevisiae deletion strains, locus YAL013W, strain DEP1, stronger effect = lower value 1.03 | S. cerevisiae deletion strains, locus YBR021W, strain FUR4, stronger effect = lower value 1.05 | S. cerevisiae deletion strains, locus YBR229C, strain ROT2, stronger effect = lower value 1.02 | S. cerevisiae deletion strains, locus YCL029C, strain bik1, stronger effect = lower value 0.995 | S. cerevisiae deletion strains, locus YDL035C, strain GPR1, stronger effect = lower value 1.03 | S. cerevisiae deletion strains, locus YDL074C, strain BRE1, stronger effect = lower value 1.06 | S. cerevisiae deletion strains, locus YDL101C, strain DUN1, stronger effect = lower value 1.03 | S. cerevisiae deletion strains, locus YDL134C, strain PPH21, stronger effect = lower value 1.02 | S. cerevisiae deletion strains, locus YDL185W, strain tfp1, stronger effect = lower value 0.995 | S. cerevisiae deletion strains, locus YDL192W, strain arf1, stronger effect = lower value 0.994 | S. cerevisiae deletion strains, locus YDR101C, strain arx1, stronger effect = lower value 0.995 | [1] 1.02 | S. cerevisiae deletion strains, locus YDR162C, strain NBP2, stronger effect = lower value 1.03 | S. cerevisiae deletion strains, locus YDR318W, strain mcm21, stronger effect = lower value 0.996 | S. cerevisiae deletion strains, locus YDR388W, stronger effect = lower value 0.988 | S. cerevisiae deletion strains, locus YDR502C, strain sam2, stronger effect = lower value 1.02 | S. cerevisiae deletion strains, locus YEL061C, strain CIN8, stronger effect = lower value 1.02 | S. cerevisiae deletion strains, locus YER110C, stronger effect = lower value 0.981 | S. cerevisiae deletion strains, locus YER155C, strain BEM2, stronger effect = lower value 1.01 | S. cerevisiae deletion strains, locus YER167W, strain BCK2, stronger effect = lower value 1.03 | S. cerevisiae deletion strains, locus YGL078C, strain dbp3, stronger effect = lower value 0.988 | S. cerevisiae deletion strains, locus YGL086W, strain mad1, stronger effect = lower value 0.993 | S. cerevisiae deletion strains, locus YGL248W, strain PDE1, stronger effect = lower value 1.02 | S. cerevisiae deletion strains, locus YGR078C, strain PAC10, stronger effect = lower value 1.03 | S. cerevisiae deletion strains, locus YGR135W, strain pre9, stronger effect = lower value 1.01 | S. cerevisiae deletion strains, locus YGR229C, strain SMI1, stronger effect = lower value 1.05 | S. cerevisiae deletion strains, locus YGR252W, strain gcn5, stronger effect = lower value 1 | S. cerevisiae deletion strains, locus YHR030C, strain SLT2, stronger effect = lower value 1.01 and 0.927 | S. cerevisiae deletion strains, locus YHR079C, strain IRE1 (second series), stronger effect = lower value 0.982 | S. cerevisiae deletion strains, locus YHR079C, strain IRE1, stronger effect = lower value 0.988 | S. cerevisiae deletion strains, locus YHR094C, strain hxt1, stronger effect = lower value 0.993 | S. cerevisiae deletion strains, locus YHR129C, strain ARP1, stronger effect = lower value 1.02 | S. cerevisiae deletion strains, locus YHR200W, strain rpn10, stronger effect = lower value 0.998 | S. cerevisiae deletion strains, locus YIL066C, strain RNR3, stronger effect = lower value 1.02 | S. cerevisiae deletion strains, locus YIL073C, strain SPO22, stronger effect = lower value 1.02 | S. cerevisiae deletion strains, locus YIL125W, strain kgd1, stronger effect = lower value 1.01 | S. cerevisiae deletion strains, locus YIR030C, strain dcg1, stronger effect = lower value 0.991 | S. cerevisiae deletion strains, locus YJL095W, strain BCK1, stronger effect = lower value 1.05 and 0.943 | S. cerevisiae deletion strains, locus YJL134W, strain LCB3, stronger effect = lower value 1.01 | S. cerevisiae deletion strains, locus YJL168C, strain set2, stronger effect = lower value 0.989 | S. cerevisiae deletion strains, locus YJL187C, strain SWE1 (second series), stronger effect = lower value 1.03 | S. cerevisiae deletion strains, locus YJR043C, strain POL32, stronger effect = lower value 1.06 | S. cerevisiae deletion strains, locus YJR066W, strain TOR1, stronger effect = lower value 0.903 | S. cerevisiae deletion strains, locus YJR075W, strain HOC1, stronger effect = lower value 1.02 | S. cerevisiae deletion strains, locus YKL009W, strain mrt4, stronger effect = lower value 0.994 | S. cerevisiae deletion strains, locus YKL068W, stronger effect = lower value 1 | S. cerevisiae deletion strains, locus YKL085W, strain MDH1 (second series), stronger effect = lower value 1.01 | S. cerevisiae deletion strains, locus YKL085W, strain MDH1, stronger effect = lower value 1.01 | S. cerevisiae deletion strains, locus YKL190W, strain CNB1, stronger effect = lower value 1.01 | S. cerevisiae deletion strains, locus YKR001C, strain vps1, stronger effect = lower value 0.994 | S. cerevisiae deletion strains, locus YLR039C, strain RIC1, stronger effect = lower value 1.02 | S. cerevisiae deletion strains, locus YLR058C, strain SHM2, stronger effect = lower value 1.02 | S. cerevisiae deletion strains, locus YLR102C, strain apc9, stronger effect = lower value 0.99 | S. cerevisiae deletion strains, locus YLR113W, strain HOG1, stronger effect = lower value 0.961 | S. cerevisiae deletion strains, locus YLR262C, strain YPT6, stronger effect = lower value 1.04 | S. cerevisiae deletion strains, locus YLR268W, strain sec22, stronger effect = lower value 1.01 | S. cerevisiae deletion strains, locus YLR330W, strain CHS5, stronger effect = lower value 1.01 | S. cerevisiae deletion strains, locus YLR342W, strain FKS1 (second series), stronger effect = lower value 1.01 | S. cerevisiae deletion strains, locus YLR371W, strain rom2, stronger effect = lower value 0.994 | S. cerevisiae deletion strains, locus YLR418C, strain cdc73, stronger effect = lower value 1.03 | S. cerevisiae deletion strains, locus YML016C, strain PPZ1, stronger effect = lower value 1.02 | S. cerevisiae deletion strains, locus YML032C, strain rad52, stronger effect = lower value 0.996 | S. cerevisiae deletion strains, locus YML124C, strain tub3, stronger effect = lower value 0.996 | S. cerevisiae deletion strains, locus YMR078C, strain ctf18, stronger effect = lower value 1.01 | S. cerevisiae deletion strains, locus YMR223W, strain ubp8, stronger effect = lower value 1.01 | S. cerevisiae deletion strains, locus YMR263W, strain SAP30, stronger effect = lower value 1.03 | [2] 1.02 | S. cerevisiae deletion strains, locus YNL067W, strain RPL9B, stronger effect = lower value 1.04 | S. cerevisiae deletion strains, locus YNL128W, strain TEP1, stronger effect = lower value 1.04 | S. cerevisiae deletion strains, locus YNL153C, strain GIM3, stronger effect = lower value 1.02 | S. cerevisiae deletion strains, locus YNL183C, strain NPR1, stronger effect = lower value 0.884 | S. cerevisiae deletion strains, locus YNL233W, strain BNI4, stronger effect = lower value 1.03 | S. cerevisiae deletion strains, locus YNL250W, strain rad50, stronger effect = lower value 0.998 | S. cerevisiae deletion strains, locus YNL271C, strain bni1, stronger effect = lower value 1 | S. cerevisiae deletion strains, locus YNL298W, strain CLA4, stronger effect = lower value 1.01 | S. cerevisiae deletion strains, locus YNL307C, strain MCK1, stronger effect = lower value 0.993 | [3] 1.02 | S. cerevisiae deletion strains, locus YNR052C, strain pop2, stronger effect = lower value 0.982 | S. cerevisiae deletion strains, locus YOL006C, strain TOP1, stronger effect = lower value 1.04 | S. cerevisiae deletion strains, locus YOL012C, strain htz1 0.939 | S. cerevisiae deletion strains, locus YOL147C, strain pex11, stronger effect = lower value 0.992 | S. cerevisiae deletion strains, locus YOR061W, strain CKA2, stronger effect = lower value 1.01 | S. cerevisiae deletion strains, locus YOR069W, strain VPS5, stronger effect = lower value 1.04 | S. cerevisiae deletion strains, locus YOR136W, strain idh2, stronger effect = lower value 0.99 | S. cerevisiae deletion strains, locus YOR144C, strain elg1, stronger effect = lower value 0.989 | S. cerevisiae deletion strains, locus YOR184W, strain ser1, stronger effect = lower value 1.01 | S. cerevisiae deletion strains, locus YOR231W, strain MKK1, stronger effect = lower value 0.979 | S. cerevisiae deletion strains, locus YOR316C, strain cot1, stronger effect = lower value 0.992 | S. cerevisiae deletion strains, locus YPL055C, strain LGE1, stronger effect = lower value 1.08 | S. cerevisiae deletion strains, locus YPL241C, strain CIN2, stronger effect = lower value 1.03 | S. cerevisiae deletion strains, locus YPL256C, strain CLN2, stronger effect = lower value 0.996 | S. cerevisiae deletion strains, locus YPR119W, strain clb2, stronger effect = lower value 0.983 | S. cerevisiae deletion strains, locus YPR141C, strain kar3, stronger effect = lower value 1 | S. cerevisiae deletion strains, locus YPR163C, strain tif3, stronger effect = lower value 0.995 | S. cerevisiae deletion strains, locus YPR167C, strain met16, stronger effect = lower value 1 | S. cerevisiae deletion strains, strain wtn01, stronger effect = lower value 1.01 | S. cerevisiae strains, strain wild type, stronger effect = lower value 1.01
